# Experiments:
# [1] = molecular target: T1, CDK9/cyclin T1 (Homo sapiens) (UniProt O60563+P50750); conditions: at 1 µM
# [2] = molecular target: T1, CDK9/cyclin T1 (Homo sapiens); conditions: at 10 µM
# [3] = molecular target: T2, Serine/threonine-protein kinase Chk1 (Homo sapiens) (UniProt O14757); conditions: at 1 µM
# T2 sequence (whole entry): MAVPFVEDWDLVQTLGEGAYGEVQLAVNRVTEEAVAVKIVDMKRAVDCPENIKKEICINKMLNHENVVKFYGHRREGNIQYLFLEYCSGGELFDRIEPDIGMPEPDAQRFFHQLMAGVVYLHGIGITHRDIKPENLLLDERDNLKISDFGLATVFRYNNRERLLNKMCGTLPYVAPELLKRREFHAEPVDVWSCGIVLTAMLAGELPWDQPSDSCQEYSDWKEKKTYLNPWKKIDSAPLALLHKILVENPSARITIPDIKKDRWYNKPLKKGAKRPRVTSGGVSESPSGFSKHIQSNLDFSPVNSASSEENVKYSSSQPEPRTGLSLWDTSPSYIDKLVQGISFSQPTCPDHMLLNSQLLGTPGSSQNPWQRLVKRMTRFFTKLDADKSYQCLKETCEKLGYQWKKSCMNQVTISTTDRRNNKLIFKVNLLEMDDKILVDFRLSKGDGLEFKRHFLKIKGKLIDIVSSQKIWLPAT
# [4] = molecular target: T2, Serine/threonine-protein kinase Chk1 (Homo sapiens); conditions: at 10 µM
# [5] = molecular target: Serine/threonine-protein kinase Chk2 (Homo sapiens) (UniProt O96017); conditions: at 1 µM
# Serine/threonine-protein kinase Chk2 (Homo sapiens), sequence (O96017 whole entry, canonical isoform): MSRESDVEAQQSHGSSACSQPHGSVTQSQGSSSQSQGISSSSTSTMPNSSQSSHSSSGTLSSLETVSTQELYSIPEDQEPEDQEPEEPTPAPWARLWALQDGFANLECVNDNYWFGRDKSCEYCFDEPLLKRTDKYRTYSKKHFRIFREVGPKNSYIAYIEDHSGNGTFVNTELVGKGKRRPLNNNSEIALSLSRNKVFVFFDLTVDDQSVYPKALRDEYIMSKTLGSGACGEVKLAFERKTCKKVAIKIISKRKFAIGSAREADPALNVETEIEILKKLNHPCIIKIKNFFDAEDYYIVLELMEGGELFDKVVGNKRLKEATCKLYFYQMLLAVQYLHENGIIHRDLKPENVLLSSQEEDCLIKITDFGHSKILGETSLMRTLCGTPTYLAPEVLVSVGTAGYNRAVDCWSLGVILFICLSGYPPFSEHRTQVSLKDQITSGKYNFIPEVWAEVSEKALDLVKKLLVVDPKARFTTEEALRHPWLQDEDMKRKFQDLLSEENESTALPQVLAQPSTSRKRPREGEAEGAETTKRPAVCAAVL
# [6] = molecular target: Serine/threonine-protein kinase Chk2 (Homo sapiens) (UniProt O96017); conditions: at 10 µM
# [7] = molecular target: Casein kinase I isoform gamma-1 (Homo sapiens) (UniProt Q9HCP0); conditions: at 1 µM
# Casein kinase I isoform gamma-1 (Homo sapiens), sequence (Q9HCP0 whole entry, looked up, canonical isoform): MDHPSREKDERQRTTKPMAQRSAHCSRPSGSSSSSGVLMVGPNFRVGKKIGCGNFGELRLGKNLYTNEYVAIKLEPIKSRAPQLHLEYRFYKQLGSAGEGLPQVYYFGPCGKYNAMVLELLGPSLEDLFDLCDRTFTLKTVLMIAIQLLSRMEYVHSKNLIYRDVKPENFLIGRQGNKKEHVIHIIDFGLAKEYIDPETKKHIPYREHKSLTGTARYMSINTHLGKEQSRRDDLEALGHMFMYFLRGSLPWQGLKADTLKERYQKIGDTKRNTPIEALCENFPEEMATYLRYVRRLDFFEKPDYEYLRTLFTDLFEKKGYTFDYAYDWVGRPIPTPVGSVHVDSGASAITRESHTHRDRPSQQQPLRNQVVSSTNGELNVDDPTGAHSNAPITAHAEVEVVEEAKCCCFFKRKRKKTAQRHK
# [8] = molecular target: Casein kinase I isoform gamma-1 (Homo sapiens) (UniProt Q9HCP0); conditions: at 10 µM
# [9] = molecular target: Casein kinase I isoform delta (Homo sapiens) (UniProt P48730); conditions: at 1 µM
# Casein kinase I isoform delta (Homo sapiens), sequence (P48730 whole entry, looked up, canonical isoform): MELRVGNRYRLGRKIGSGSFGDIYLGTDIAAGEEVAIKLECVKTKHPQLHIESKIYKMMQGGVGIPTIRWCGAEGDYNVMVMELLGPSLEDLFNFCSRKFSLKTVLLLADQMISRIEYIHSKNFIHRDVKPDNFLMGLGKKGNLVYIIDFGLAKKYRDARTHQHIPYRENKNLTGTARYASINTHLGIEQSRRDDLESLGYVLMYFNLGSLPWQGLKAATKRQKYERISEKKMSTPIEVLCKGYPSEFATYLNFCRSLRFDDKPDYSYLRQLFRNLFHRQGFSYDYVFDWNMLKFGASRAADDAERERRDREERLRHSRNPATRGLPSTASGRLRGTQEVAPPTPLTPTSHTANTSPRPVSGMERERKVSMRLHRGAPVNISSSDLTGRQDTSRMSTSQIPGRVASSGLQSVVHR
# [10] = molecular target: Casein kinase I isoform delta (Homo sapiens) (UniProt P48730); conditions: at 10 µM
Structure (SMILES),residual activity [1],residual activity [2],residual activity [3],residual activity [4],residual activity [5],residual activity [6],residual activity [7],residual activity [8],residual activity [9],residual activity [10]
O=C1Nc2ccc(Cl)cc2/C1=C/c1cc(Cl)c(O)c(Cl)c1,90%,69%,75%,64%,76%,25%,89%,75%,77%,35%
O=c1cc(N2CCNCC2)oc2c(-c3ccccc3)cccc12,79%,42%,83%,85%,90%,91%,97%,97%,88%,85%
CCN(CC)CCNC(=O)c1c(C)[nH]c(/C=C2\C(=O)Nc3ccc(Cl)cc32)c1C,48%,13%,24%,3%,6%,1%,64%,14%,23%,5%
Nc1n[nH]c2nc3ccccc3nc12,59%,36%,90%,79%,82%,61%,79%,69%,75%,34%
Nc1nc(Nc2ccc(S(N)(=O)=O)cc2)nn1C(=O)c1c(F)cccc1F,0%,0%,82%,31%,52%,11%,,,100%,
O=C(O)/C=C/c1cc(Br)c(Br)c(Br)c1Br,69%,13%,107%,97%,59%,33%,103%,76%,56%,12%
O=C1C(Cl)=C(N2C(=O)CCC2=O)C(=O)c2ccccc21,86%,87%,94%,87%,88%,84%,,,91%,85%
O=S(=O)(NCCNC/C=C/c1ccc(Br)cc1)c1cccc2cnccc12,72%,41%,81%,44%,81%,27%,,,,
O=C(Nc1nc2ccccc2n1CCN1CCOCC1)c1cccc([N+](=O)[O-])c1,41%,58%,85%,,79%,67%,58%,67%,64%,62%
COc1ccc2c(c1)c(C1=C(c3c[nH]c4ccccc34)C(=O)NC1=O)cn2CCCN(C)C,29%,4%,67%,41%,34%,9%,,96%,79%,76%
CCCC(=O)Oc1ccc2[nH]c(C(=O)c3cc4ccccc4[nH]3)cc2c1,108%,88%,79%,89%,93%,97%,90%,92%,87%,101%
O=c1cc(N2CCOCC2)oc2c1ccc1ccccc12,95%,70%,90%,93%,111%,93%,100%,94%,98%,86%
Cn1sc(=O)n(Cc2ccccc2)c1=O,93%,79%,88%,90%,71%,67%,96%,89%,81%,84%
CC(C)c1nn(-c2c(Cl)cccc2Cl)c2nc(Cc3ccc(OCCO)cc3)[nH]c(=O)c12,2%,0%,93%,95%,91%,80%,74%,89%,79%,53%
CCCCc1c(-c2ccc(O)cc2)[nH]c2nccnc12,7%,7%,91%,100%,31%,10%,75%,61%,81%,52%
CN(C)S(=O)(=O)c1ccc2c(c1)/C(=C/c1cc3c([nH]1)CCCC3)C(=O)N2,92%,93%,77%,73%,35%,,,,92%,71%
Cc1cc(C)c(/C=C2\C(=O)Nc3ccccc32)[nH]1,100%,78%,72%,38%,18%,3%,,,13%,2%
COc1cc2nccc(Oc3ccc(NC(=S)NC(=O)c4ccccc4C)cc3)c2cc1OC,92%,89%,83%,,48%,23%,91%,63%,85%,62%
Nc1ncnc2c1c(-c1ccc(Oc3ccccc3)cc1)cn2C1CCCC1,99%,96%,83%,113%,79%,24%,88%,73%,56%,8%
O=C1Cc2c([nH]c3ccc([N+](=O)[O-])cc23)-c2ccccc2N1,1%,2%,39%,,3%,1%,,,,
O=C(c1cc2cc(O)ccc2[nH]1)c1cc2cc(O)ccc2[nH]1,26%,4%,76%,47%,60%,22%,50%,10%,74%,37%
CC(C)(C)n1nc(Cc2cccc3ccccc23)c2c(N)ncnc21,101%,65%,86%,102%,96%,48%,,,40%,3%
N#C/C(=C1/Nc2ccccc2S1)c1ccnc(NCCc2cccnc2)n1,8%,3%,97%,84%,80%,48%,77%,29%,52%,8%
NCCNc1ncc(C(N)=O)c(Nc2cccc(C(F)(F)F)c2)n1,73%,21%,66%,27%,15%,2%,,,79%,58%
O=C1NC(=O)c2c1c1c3ccccc3[nH]c1n1cncc21,70%,59%,18%,14%,23%,8%,58%,40%,15%,9%

Structure (SMILES),residual activity [1],residual activity [2],residual activity [3],residual activity [4],residual activity [5],residual activity [6],residual activity [7],residual activity [8],residual activity [9],residual activity [10]
O=C(c1ccccc1)c1ccc(N2CCOCC2)cc1O,89%,47%,86%,90%,86%,,86%,100%,88%,92%
COc1cc2c(cc1OC)-c1n[nH]c(Nc3cccc(F)c3)c1C2,99%,50%,72%,75%,82%,70%,,73%,76%,39%
O=C1NC(=O)C(c2cn(CCCn3ccnc3)c3ccccc23)=C1Nc1ccccc1,14%,3%,75%,37%,,,,,,75%
Nc1ncnc2c1cnn2-c1ccccc1,102%,73%,91%,83%,92%,,98%,99%,85%,36%
NC(=O)Nc1sc(-c2ccc(F)cc2)cc1C(N)=O,89%,42%,37%,7%,34%,4%,104%,71%,71%,31%
CCOC(=O)c1c(C)[nH]c(/C=C2\C(=O)Nc3ccccc32)c1C,,,90%,92%,45%,34%,88%,81%,77%,62%
Nc1ncnc2[nH]nc(Nc3ccc(F)cc3)c12,80%,36%,,60%,73%,59%,,66%,42%,7%
N#Cc1c(NC(=O)c2cccc3ccccc23)sc2c1CCCC2,99%,100%,,,,76%,,,83%,77%
O=C1Cc2c([nH]c3ccc(Br)cc23)-c2ccccc2N1,,,77%,53%,,,,71%,80%,68%
CC(C)[C@H](CO)Nc1nc(Nc2cc(N)cc(Cl)c2)c2ncn(C(C)C)c2n1,,,,,67%,30%,,,74%,26%
COc1cc2ncnc(Nc3cccc(Cl)c3)c2cc1OC,,71%,,89%,79%,42%,100%,81%,87%,62%
Nc1nccc(-c2c(-c3ccc(F)cc3)ncn2C2CCNCC2)n1,,,,,,,72%,21%,,
CC(C)(C)c1nc2c3ccc(F)cc3c3c(=O)[nH]ccc3c2[nH]1,,,37%,24%,2%,1%,,,,
CCCCc1c(-c2ccc(OC)cc2)[nH]c2nccnc12,10%,17%,,,44%,11%,79%,77%,85%,73%
Oc1cccc(-c2nc(N3CCOCC3)c3oc4ncccc4c3n2)c1,,,93%,100%,100%,68%,90%,98%,83%,72%
O=C1Nc2ccccc2/C1=C\c1c(Cl)[nH]c2ccccc12,80%,34%,,,75%,41%,,,85%,51%
CSc1nc(-c2ccc(F)cc2)c(-c2ccnc(NC(C)c3ccccc3)c2)[nH]1 (configuration not stated),96%,,95%,78%,5%,3%,62%,11%,35%,9%
Fc1ccc(-c2nc3n(c2-c2ccncc2)CCS3)cc1,,,,,92%,88%,86%,28%,3%,1%
COc1ccc(Cl)cc1NC(=O)Nc1cc(C)nc2ccccc12,,,86%,81%,85%,,94%,100%,,
O=C1NC(=O)C(c2c[nH]c3ccccc23)=C1c1c[nH]c2ccccc12,36%,5%,,53%,73%,25%,,,,56%
COc1ccc(-c2cnc3c(-c4ccsc4)cnn3c2)cc1,,,87%,95%,,,98%,92%,,
O=C(CCCc1ccc(-c2ccccc2F)cc1)Nc1ccc(O)cc1,104%,,93%,108%,91%,72%,107%,102%,98%,92%
N#C/C(=C\c1ccc(O)c(O)c1)C(=O)NCc1ccccc1,,,,,89%,73%,,,80%,87%
O=C(NC(NC(=S)Nc1ccc(F)c([N+](=O)[O-])c1)C(Cl)(Cl)Cl)C(c1ccccc1)c1ccccc1 (configuration not stated),101%,95%,,,,82%,94%,55%,45%,64%
